This is an account of results in PubChem BioAssay (EPA / NIEHS).

The structures appear in SMILES notation. Inconclusive results are not listed. Active and inactive are the calls of the source. How the source made its calls: active means hit-call score of the fitted dose curve at least 0.9, where 1 is the maximum; inconclusive means response in the unintended direction; inactive means score below 0.9.

For test [1], the target named is zebrafish Estrogen Receptor (ESR1), esr1 (gene 259252) (UniProt P57717). In words: ATG_zfER1_XSP1: Attagene TRANS-FACTORIAL Multi-Species (XSP1) HepG2 Assay for zebrafish Estrogen Receptor (ESR1) (AID 2283772). In a few lines: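 Exogenous chimeric receptor-GAL4 activity is measured in transiently transfected human HepG2 liver cells after 24 h compound exposure. Reporter transcripts are detected by RT-PCR and fluorescent capillary electrophoresis, analysed for signal gain relative to DMSO.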

In test [2] the test system is zebrafish Estrogen Receptor (ESR2B), gene 317733. The experiment in a line: ATG_zfER2b_XSP1: Attagene TRANS-FACTORIAL Multi-Species (XSP1) HepG2 Assay for zebrafish Estrogen Receptor (ESR2B) (AID 2283773). The method in brief:
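Human hepatoma HepG2, transiently transfected with multi-reporter units; exogenous zebrafish ESR2B-Gal4 activity measured. Exposure 24 h alongside 3 nM 6-alpha-fluorotestosterone to partly stimulate AR.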

The test system of test [3] is frog Estrogen Receptor (ESR2), gene 100174814. The experiment in a line: ATG_frER2_XSP1: Attagene TRANS-FACTORIAL Multi-Species (XSP1) HepG2 Assay for frog Estrogen Receptor (ESR2) (AID 2283774). In a few lines: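 Multiplexed TRANS-format reporter assay in human hepatoma HepG2: chimeric nuclear receptor-Gal4 activity reported as mRNA induction at 24 h, detected by fluorescent RT-PCR products on capillary electrophoresis and fitted upward from DMSO baseline.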

Test [4] in a line: ACEA_AR_agonist_AUC_viability: ACEA Biosciences xCELLigence Real-Time Cell Analysis on Androgen Receptor Agonism for Viability (AID 2283775).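 On AC50: viability read 80 hours after compound addition.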 In a few lines: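 22Rv1 cells; impedance growth kinetics; 8-pt 1:4 dilutions from 100 uM top final, ≤0.5% DMSO; n = 2; 80 h read; AUC viability, loss-of-signal vs DMSO.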
Test [5] can be described thus: ACEA_AR_antagonist_AUC_viability: ACEA Biosciences xCELLigence Real-Time Cell Analysis on Androgen Receptor Antagonism for Viability (AID 2283776).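 Further: 22Rv1 human prostate cancer cells growing on impedance electrode plates; area under impedance growth curve at 80 h after dosing as viability; hits lower the growth signal relative to DMSO meaning cytotoxicity.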 The method in brief:
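Impedance read-out (RT-CES): area under growth curve at 80 h post-dose, loss of signal scored vs DMSO baseline. 22Rv1 cells; 8-pt 1:4 series, top 100 uM final, ≤0.5% DMSO; biological duplicate.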

In test [6] the test system is frog Estrogen Receptor (ESR1), gene 398734. In words: ATG_frER1_XSP1: Attagene TRANS-FACTORIAL Multi-Species (XSP1) HepG2 Assay for frog Estrogen Receptor (ESR1) (AID 2283777). The method in brief: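 After transient transfection and 24 h compound treatment, total RNA from HepG2 cells was reverse-transcribed, amplified, FAM-labeled and resolved by capillary electrophoresis. Signal increases were fitted against DMSO controls.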

Test [7] concerns zebrafish Estrogen Receptor (ESR2A), gene 317734. In words: ATG_zfER2a_XSP1: Attagene TRANS-FACTORIAL Multi-Species (XSP1) HepG2 Assay for zebrafish Estrogen Receptor (ESR2A) (AID 2283778). In a few lines:
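Gain-of-signal reporter transcription readout from GAL4-UAS units in transiently transfected HepG2 cells, 24 h exposure, 3 nM 6-alpha-fluorotestosterone co-present. Detection by RT-PCR with capillary electrophoresis fluorescence.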

The target in test [8] is chicken Estrogen Receptor (ESR1), ESR1 (gene 396099) (UniProt P06212). In words: ATG_chERa_XSP1: Attagene TRANS-FACTORIAL Multi-Species (XSP1) HepG2 Assay for chicken Estrogen Receptor (ESR1) (AID 2283779). The method in brief: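 Gain-of-signal reporter transcription, relative to DMSO, was scored in transiently transfected HepG2 cells after a 24 h dose. Fluorescence intensity of amplified, digested reporter cDNA fragments served as the endpoint.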

In test [9] the target is Estrogen receptor (Homo sapiens) (UniProt P03372). In words: ATG_hERa_XSP1: Attagene TRANS-FACTORIAL Multi-Species (XSP1) HepG2 Assay for human Estrogen Receptor (ESR1) (AID 2283780). The method in brief:
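Reporter transcripts from multiplexed GAL4-UAS units driven by NR-Gal4 chimeras in transiently transfected HepG2 were measured by RT-PCR with capillary electrophoresis 24 h post-dose, with 3 nM 6-alpha-fluorotestosterone present; gain-of-signal relative to DMSO.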

Test [10] concerns turtle Estrogen Receptor (ESR1), gene 101933533. The experiment in a line: ATG_trERa_XSP1: Attagene TRANS-FACTORIAL Multi-Species (XSP1) HepG2 Assay for turtle Estrogen Receptor (ESR1) (AID 2283781). In a few lines: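 Cell-based chimeric NR-Gal4 transactivation; HepG2; 24 h dosing; mRNA reporter detected by RT-PCR and capillary electrophoresis fluorescence.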
A short description of test [11]: ACEA_ER_AUC_viability: ACEA Biosciences xCELLigence Real-Time Cell Analysis on Estrogen Receptor Agonism for Viability (AID 2283782).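 Further: hit means loss of impedance signal meaning reduced cell growth or viability.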 The method in brief:
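Continuous-exposure impedance cell analysis uses T-47D cells in charcoal-stripped serum, eight 1:4 dilutions topping at 100 uM final, biological duplicate. Area under the growth curve at 80 h is fitted against DMSO baseline.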

In test [12] the test system is turtle Androgen Receptor (AR), gene 101947425. The experiment in a line: ATG_trAR_XSP1: Attagene TRANS-FACTORIAL Multi-Species (XSP1) HepG2 Assay for turtle Androgen Receptor (AR) (AID 2283786). The method in brief: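 Partial androgen stimulation is provided by 3 nM 6-alpha-fluorotestosterone in a multi-species trans-factorial panel expressing a turtle AR–GAL4 fusion in HepG2. After 24 h, reporter mRNA is measured by RT-PCR and capillary electrophoresis and fitted upward against DMSO.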

Test [13] concerns the target Estrogen receptor beta (Homo sapiens) (UniProt Q92731). In words: ATG_hERb_XSP1: Attagene TRANS-FACTORIAL Multi-Species (XSP1) HepG2 Assay for human Estrogen Receptor (ESR2) (AID 2283788). The method in brief:
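Multiplexed trans-activation in transfected HepG2: ERβ-Gal4 reporter transcripts after 24 h treatment, detected by RT-PCR plus capillary electrophoresis.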

The nature of test [14]: ATG_M_06_XSP1: Attagene TRANS-FACTORIAL Multi-Species (XSP1) HepG2 Assay for M06 Transcription Factor (Internal Marker) (AID 2283790). The method in brief:
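This background-control readout tracks M06 reporter mRNA, measured by RT-PCR and capillary electrophoresis. HepG2 cells transiently carrying the GAL4-UAS reporter panel were dosed for 24 h with 3 nM 6-alpha-fluorotestosterone added for partial AR stimulation; increases were scored relative to DMSO.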

Test [15] is described as follows: ATG_M_61_XSP1: Attagene TRANS-FACTORIAL Multi-Species (XSP1) HepG2 Assay for M61 Transcription Factor (Internal Marker) (AID 2283797). In a few lines:
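Background-control readout: reporter transcripts measured by RT-PCR and capillary electrophoresis 24 h after dosing transiently transfected HepG2 multi-reporter cells, with 3 nM 6-alpha-fluorotestosterone present. Fitted in the positive direction relative to DMSO.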

In test [16] the test system is zebrafish Androgen Receptor (AR), gene 100005148. The experiment in a line: ATG_zfAR_XSP1: Attagene TRANS-FACTORIAL Multi-Species (XSP1) HepG2 Assay for zebrafish Androgen Receptor (AR) (AID 2283771). In a few lines: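 Gain-of-signal versus DMSO was measured as reporter transcripts quantified by RT-PCR, fluorescent labelling and capillary electrophoresis after 24 h chemical exposure. The cells were HepG2 expressing a chimeric zebrafish AR-GAL4, co-stimulated with 3 nM 6-alpha-fluorotestosterone.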

Test [17] addresses GAL4 Transcription Factor (Internal Marker), GAL4 (gene 855828) (UniProt P04386). The experiment in a line: ATG_GAL4_XSP1: Attagene TRANS-FACTORIAL Multi-Species (XSP1) HepG2 Assay for GAL4 Transcription Factor (Internal Marker) (AID 2283789). In a few lines: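 This background-control endpoint measures GAL4-driven reporter mRNA via RT-PCR and capillary electrophoresis of labelled fragments. Transiently transfected HepG2 cells were treated 24 h, with 3 nM 6-alpha-fluorotestosterone included, and gain-of-signal was fitted against DMSO.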

Chain of Estrogen receptor (Homo sapiens) (P03372 whole entry, looked up, the tested form may be a part): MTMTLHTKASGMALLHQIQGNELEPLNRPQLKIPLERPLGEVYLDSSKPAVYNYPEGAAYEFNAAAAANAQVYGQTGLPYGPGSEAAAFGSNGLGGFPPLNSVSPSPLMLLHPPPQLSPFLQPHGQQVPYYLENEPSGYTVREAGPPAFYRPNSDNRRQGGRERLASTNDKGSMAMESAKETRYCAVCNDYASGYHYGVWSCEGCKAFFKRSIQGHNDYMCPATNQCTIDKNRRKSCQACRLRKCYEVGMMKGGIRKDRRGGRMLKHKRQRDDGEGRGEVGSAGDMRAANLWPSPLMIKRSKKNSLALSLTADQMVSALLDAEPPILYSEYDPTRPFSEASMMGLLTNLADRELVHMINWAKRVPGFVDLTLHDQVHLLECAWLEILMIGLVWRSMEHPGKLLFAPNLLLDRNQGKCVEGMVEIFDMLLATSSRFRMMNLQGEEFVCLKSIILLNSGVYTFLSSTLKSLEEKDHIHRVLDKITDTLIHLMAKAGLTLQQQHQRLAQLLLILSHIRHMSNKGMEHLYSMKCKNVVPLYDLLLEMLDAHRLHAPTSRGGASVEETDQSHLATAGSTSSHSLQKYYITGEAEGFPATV
Chain of chicken Estrogen Receptor (ESR1), ESR1 (gene 396099) (P06212 whole entry, looked up, the tested form may be a part): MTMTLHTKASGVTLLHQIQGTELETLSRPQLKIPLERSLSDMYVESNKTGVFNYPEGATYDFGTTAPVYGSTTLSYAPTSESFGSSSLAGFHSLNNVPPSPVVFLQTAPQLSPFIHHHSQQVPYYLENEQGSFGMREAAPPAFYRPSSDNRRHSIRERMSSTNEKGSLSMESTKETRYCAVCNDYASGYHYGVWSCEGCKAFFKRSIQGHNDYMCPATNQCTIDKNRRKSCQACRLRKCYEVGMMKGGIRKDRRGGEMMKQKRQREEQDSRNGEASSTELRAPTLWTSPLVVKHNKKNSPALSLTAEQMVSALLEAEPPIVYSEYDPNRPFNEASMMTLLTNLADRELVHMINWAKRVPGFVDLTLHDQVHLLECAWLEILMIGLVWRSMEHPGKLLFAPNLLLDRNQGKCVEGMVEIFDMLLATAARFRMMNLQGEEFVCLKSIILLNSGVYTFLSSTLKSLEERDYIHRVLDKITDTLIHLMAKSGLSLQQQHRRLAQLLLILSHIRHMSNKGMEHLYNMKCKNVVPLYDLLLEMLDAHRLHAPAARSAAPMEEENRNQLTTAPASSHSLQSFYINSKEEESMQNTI
Chain of zebrafish Estrogen Receptor (ESR1), esr1 (gene 259252) (P57717 whole entry, looked up, the tested form may be a part): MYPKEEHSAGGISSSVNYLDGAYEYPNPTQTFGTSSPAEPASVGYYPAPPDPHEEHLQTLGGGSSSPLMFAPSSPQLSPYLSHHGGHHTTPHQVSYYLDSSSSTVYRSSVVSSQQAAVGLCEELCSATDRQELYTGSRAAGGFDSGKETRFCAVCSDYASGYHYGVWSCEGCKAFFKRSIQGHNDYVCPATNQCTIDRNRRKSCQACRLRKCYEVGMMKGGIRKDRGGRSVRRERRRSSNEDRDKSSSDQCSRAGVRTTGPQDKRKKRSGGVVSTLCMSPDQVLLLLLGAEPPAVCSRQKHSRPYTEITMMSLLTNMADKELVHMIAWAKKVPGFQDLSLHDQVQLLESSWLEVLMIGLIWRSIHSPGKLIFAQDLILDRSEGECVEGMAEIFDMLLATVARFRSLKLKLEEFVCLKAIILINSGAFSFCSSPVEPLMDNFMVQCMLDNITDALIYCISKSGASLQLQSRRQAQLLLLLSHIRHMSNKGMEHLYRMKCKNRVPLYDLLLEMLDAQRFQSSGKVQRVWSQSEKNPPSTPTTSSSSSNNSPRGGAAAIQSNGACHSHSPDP
Chain of GAL4 Transcription Factor (Internal Marker), GAL4 (gene 855828) (P04386 whole entry, looked up, the tested form may be a part): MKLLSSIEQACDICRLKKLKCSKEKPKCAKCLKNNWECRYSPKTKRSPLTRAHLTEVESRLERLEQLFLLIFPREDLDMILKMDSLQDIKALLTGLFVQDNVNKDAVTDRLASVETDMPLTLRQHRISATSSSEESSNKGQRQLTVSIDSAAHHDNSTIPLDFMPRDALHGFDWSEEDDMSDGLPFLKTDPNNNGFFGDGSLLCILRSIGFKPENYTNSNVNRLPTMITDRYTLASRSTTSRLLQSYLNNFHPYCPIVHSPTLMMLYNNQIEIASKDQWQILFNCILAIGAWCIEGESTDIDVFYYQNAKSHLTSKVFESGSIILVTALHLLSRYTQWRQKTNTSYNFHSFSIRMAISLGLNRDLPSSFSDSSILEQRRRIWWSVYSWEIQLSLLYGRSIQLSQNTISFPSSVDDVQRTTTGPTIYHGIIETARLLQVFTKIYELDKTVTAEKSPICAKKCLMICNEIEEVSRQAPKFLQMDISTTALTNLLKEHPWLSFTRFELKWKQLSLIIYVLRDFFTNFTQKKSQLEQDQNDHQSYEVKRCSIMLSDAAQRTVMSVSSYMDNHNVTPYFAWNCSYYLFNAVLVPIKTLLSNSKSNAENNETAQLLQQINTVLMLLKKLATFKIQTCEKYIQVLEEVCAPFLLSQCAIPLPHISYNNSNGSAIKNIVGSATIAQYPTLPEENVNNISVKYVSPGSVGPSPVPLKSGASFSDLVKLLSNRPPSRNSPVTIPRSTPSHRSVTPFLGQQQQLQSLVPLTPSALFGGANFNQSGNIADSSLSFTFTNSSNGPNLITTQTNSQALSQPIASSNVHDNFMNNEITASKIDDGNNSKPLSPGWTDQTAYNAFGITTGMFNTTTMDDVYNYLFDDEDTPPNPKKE
Chain of Estrogen receptor beta (Homo sapiens) (Q92731 whole entry, looked up, the tested form may be a part): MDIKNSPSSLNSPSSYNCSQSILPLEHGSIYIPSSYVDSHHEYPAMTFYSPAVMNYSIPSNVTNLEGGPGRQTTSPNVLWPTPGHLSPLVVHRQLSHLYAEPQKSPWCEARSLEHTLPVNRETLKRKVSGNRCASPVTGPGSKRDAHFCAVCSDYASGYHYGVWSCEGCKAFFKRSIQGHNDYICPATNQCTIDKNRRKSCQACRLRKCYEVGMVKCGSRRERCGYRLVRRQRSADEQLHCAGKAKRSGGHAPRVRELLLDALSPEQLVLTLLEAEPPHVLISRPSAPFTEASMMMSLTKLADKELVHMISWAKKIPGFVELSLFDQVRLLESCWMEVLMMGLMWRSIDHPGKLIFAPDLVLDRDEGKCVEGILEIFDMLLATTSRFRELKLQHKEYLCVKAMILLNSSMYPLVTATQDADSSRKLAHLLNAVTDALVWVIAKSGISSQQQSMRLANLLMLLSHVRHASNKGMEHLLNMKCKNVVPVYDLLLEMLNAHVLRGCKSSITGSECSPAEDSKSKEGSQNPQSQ

In the case of `Cc1c(COC(=O)[C@@H]2[C@H](/C=C(\Cl)C(F)(F)F)C2(C)C)cccc1-c1ccccc1`, the compound was classed as inactive in test [1], in [7], in test [8], in test [11], in test [12] and in test [14]. In addition, the compound was classed as inactive in test [15]. For the same compound, the AC50 in test [2] is 69.1 µM (active); in test [3], 100 µM (active); in [4], 69.3 µM (active); in test [5], 31.4 µM (active); in [6], 36.3 µM (active); in test [9], 21.8 µM (active). Moreover, the figures for the AC50 in test [10] and in test [13] were 19.8 µM (active) and 100 µM (active), respectively.
In the case of `Nc1c(Cl)c(Cl)nc(C(=O)O)c1Cl`, the compound was called inactive in test [4], in test [5] and in test [11].
In the case of `Cc1nc(N(C)C)nc(OC(=O)N(C)C)c1C`, the compound was called inactive in test [4].
Take `CC(C)NC(=O)N1CC(=O)N(c2cc(Cl)cc(Cl)c2)C1=O`: the result in test [16], in test [1], in [7], in test [8], in test [11] and in test [17] was inactive. Besides, the AC50 in [2] was 100 µM (active); in test [3], 100 µM (active); in [4], 11.2 µM (active); in [6] it was 100 µM (active); in test [9], 10.3 µM (active); in test [10], 41.4 µM (active).
For `CC(C)Oc1cccc(NC(=O)c2ccccc2C(F)(F)F)c1`, the result in test [4], in test [5] and in test [11] was inactive.
As for `CCOc1nc(F)cc2nc(S(=O)(=O)Nc3c(Cl)cccc3Cl)nn12`, in [4], the compound was called inactive.
`COCC(C)N(C(=O)CCl)c1c(C)csc1C` (configuration not stated): in test [4], the result was inactive. Further, the AC50 in test [5] is 33 µM (active).
Turning to `COP(=S)(OC)Oc1ccc([N+](=O)[O-])c(C)c1`, the outcome in test [1], in test [7], in [11], in test [17], in test [14] and in test [15] was inactive. The AC50 is 74.4 µM (active) in test [2]; 65.9 µM (active) in test [3]; 87.3 µM (active) in test [4]; 71.9 µM (active) in test [5]; 48.9 µM (active) in test [6]; 43.2 µM (active) in [8]. The AC50 is 36.7 µM (active) in [9], 50.1 µM (active) in test [10] and 64 µM (active) in [13].

Usually AC50 stands for the concentration at which the activity in the assay is half-maximal.
